In article PMC5913336, “True equilibrium measurement of transcription factor-DNA binding affinities using automated polarization microscopy”:

What follows are sequences tested against T1, Eip93f (Drosophila melanogaster, UniProt Q9VD60 752-830) (assay: FP; 33 mM phosphate pH 7.0, 90 mM NaCl, 0.01% Tween 20, 0.1 mM DTT, 0.5% agarose; room temperature). Conditions: tags: N-GST (pGEX-6P-1, kept); dsDNA, one strand shown.
T1 sequence: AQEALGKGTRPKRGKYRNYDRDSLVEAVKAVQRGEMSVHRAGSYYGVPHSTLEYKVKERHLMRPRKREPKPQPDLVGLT

Sequence | binding signal
CATAGCCGAAAGTCG | 2.41 Kd / Kd of best base at the position
CATAGCCGACAATCG | 20.2 Kd / Kd of best base at the position
CATAGGCGAAAATCG | 3.03 Kd / Kd of best base at the position
CATAGCCGAACATCG | 5.65 Kd / Kd of best base at the position
CATAGCCGAAAAGCG | 1.89 Kd / Kd of best base at the position
CATAGCCGAAAATCA | 1.07 Kd / Kd of best base at the position

These sequences were tested against T2, Br (Drosophila melanogaster, UniProt Q24206 697-775) in the same assay as above. Conditions: tags: N-GST (pGEX-6P-1, kept); dsDNA, one strand shown.
T2 sequence: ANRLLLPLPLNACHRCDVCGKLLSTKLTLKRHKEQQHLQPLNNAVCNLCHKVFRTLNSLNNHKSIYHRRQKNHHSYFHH

Sequence | binding signal | Kd
GGAATTAGATAAC | 1.59 Kd / Kd of best base at the position | 
GGTATTAGAAAAC | 2.13 Kd / Kd of best base at the position | 
GGAATTAGAAAGC | 1.36 Kd / Kd of best base at the position | 
GGGATTAGAAAAC | 1.54 Kd / Kd of best base at the position | 
GGAATTAGAGAAC | 2.43 Kd / Kd of best base at the position | 
GGATTTAGAAAAC | 2.42 Kd / Kd of best base at the position | 
GGAACTAGAAAAC | 4.4 Kd / Kd of best base at the position | 
GGACTTAGAAAAC | 2.43 Kd / Kd of best base at the position | 
GGAATTAGAAACC | 1.42 Kd / Kd of best base at the position | 
GGAATTATAAAAC | 59.2 Kd / Kd of best base at the position | 
GGCATTAGAAAAC | 2.73 Kd / Kd of best base at the position | 
GGAATTAGAATAC | 1.82 Kd / Kd of best base at the position | 
GGAATTAGGAAAC | 2.63 Kd / Kd of best base at the position | 
GGAATTCGAAAAC | > 1590 Kd / Kd of best base at the position | 
AGAATTAGAAAAC | 1.96 Kd / Kd of best base at the position | 
GGAATTAGAAGAC | 1.24 Kd / Kd of best base at the position | 
GGAATTAGACAAC | 3.07 Kd / Kd of best base at the position | 

Sequence | binding signal | Kd
GGAATCAGAAAAC | > 1590 Kd / Kd of best base at the position | 
GGAATTGGAAAAC | 438 Kd / Kd of best base at the position | 
GGAATTAAAAAAC | > 1590 Kd / Kd of best base at the position | 
TGAATTAGAAAAC | 2.02 Kd / Kd of best base at the position | 
GGAATTAGAAAAC |  | ~6.3 nM
GTAATTAGAAAAC | 2.7 Kd / Kd of best base at the position | 
GCAATTAGAAAAC | 3.05 Kd / Kd of best base at the position | 
GGAAATAGAAAAC | 7.11 Kd / Kd of best base at the position | 
GGAGTTAGAAAAC | 2.41 Kd / Kd of best base at the position | 
GGAAGTAGAAAAC | 40.3 Kd / Kd of best base at the position | 
GGAATTAGTAAAC | 6.81 Kd / Kd of best base at the position | 
GGAATTTGAAAAC | 23.5 Kd / Kd of best base at the position | 
GGAATTAGCAAAC | 6.43 Kd / Kd of best base at the position | 
GGAATTAGAAAAA | 1.22 Kd / Kd of best base at the position | 
GAAATTAGAAAAC | 2.08 Kd / Kd of best base at the position | 
GGAATTAGAACAC | 1.98 Kd / Kd of best base at the position | 
